± gives the standard deviation of the averaged measurements. About 6,200 targets were measured; listed, in parts, are those with the largest changes and a random draw of the rest.
Compound: Nc1ncnc2c1ncn2[C@@H]1O[C@H](COP(=O)(O)OP(=O)(O)NP(=O)(O)O)[C@@H](O)[C@H]1O [adenylyl imidodiphosphate]
Assay: NP40-soluble protein abundance relative to vehicle (solubility fold change) (ratio); higher = more soluble protein in presence of AMP-PNP
In short: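 Crude Jurkat lysate, prepared by Dounce homogenisation, was exposed to eight concentrations from 0.1 to 10 mM for 10 min at room temperature and then 3 min at 37 °C. Solubilisation used 0.8% NP40 with benzonase for 60 min at 4 °C, followed by ultracentrifugation and TMT labelling of the supernatant for LC-MS/MS. After vsn normalisation of intensities, each value is the fold change against the detergent-processed vehicle within each replicate, across three independent experiments.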

C9JYN0|Q16563-2|Q16563 (UniProt Q16563)
UniProt Q16563, sequence (Q16563 whole entry, one chain of several): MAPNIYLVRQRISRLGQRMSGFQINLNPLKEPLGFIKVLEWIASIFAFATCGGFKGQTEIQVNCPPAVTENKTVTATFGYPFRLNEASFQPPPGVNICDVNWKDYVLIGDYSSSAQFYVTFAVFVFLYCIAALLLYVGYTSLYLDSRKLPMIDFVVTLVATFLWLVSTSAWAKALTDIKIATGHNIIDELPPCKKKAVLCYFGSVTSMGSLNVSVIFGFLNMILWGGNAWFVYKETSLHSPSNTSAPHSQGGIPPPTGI
NP40-soluble protein abundance (concentration: 1mM): 1.01 ± 0.015 | NP40-soluble protein abundance (concentration: 2mM): 1.06 ± 0.12 | NP40-soluble protein abundance (concentration: 4mM): 1.05 ± 0.042 | NP40-soluble protein abundance (concentration: 6mM): 1.12 ± 0.12 | NP40-soluble protein abundance (concentration: 8mM): 1.12 ± 0.057 | NP40-soluble protein abundance (concentration: 10mM): 1.14 ± 0.17

B4DXZ6|P51114 (UniProt P51114)
NP40-soluble protein abundance (concentration: 1mM): 1.12 ± 0.029 | NP40-soluble protein abundance (concentration: 2mM): 1.17 ± 0.039 | NP40-soluble protein abundance (concentration: 4mM): 1.3 ± 0.055 | NP40-soluble protein abundance (concentration: 6mM): 1.43 ± 0.15 | NP40-soluble protein abundance (concentration: 8mM): 1.55 ± 0.2 | NP40-soluble protein abundance (concentration: 10mM): 1.62 ± 0.2

C9JKL2|O95772|O95772-2|C9J3F5|C9JJ39|C9JPX5 (UniProt O95772)
UniProt O95772, sequence (O95772 whole entry, one chain of several): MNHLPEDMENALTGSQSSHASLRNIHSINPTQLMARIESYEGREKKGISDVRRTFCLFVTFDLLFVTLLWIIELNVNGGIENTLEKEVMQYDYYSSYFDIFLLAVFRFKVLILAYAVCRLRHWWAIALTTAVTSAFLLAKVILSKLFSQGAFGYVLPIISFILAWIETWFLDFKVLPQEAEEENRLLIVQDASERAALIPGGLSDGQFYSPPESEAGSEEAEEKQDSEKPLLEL
NP40-soluble protein abundance (concentration: 1mM): 1.02 ± 0.019 | NP40-soluble protein abundance (concentration: 2mM): 1.04 ± 0.036 | NP40-soluble protein abundance (concentration: 4mM): 1.01 ± 0.016 | NP40-soluble protein abundance (concentration: 6mM): 0.989 ± 0.028 | NP40-soluble protein abundance (concentration: 8mM): 0.989 ± 0.019 | NP40-soluble protein abundance (concentration: 10mM): 1 ± 0.034

SART1 (UniProt O43290)
NP40-soluble protein abundance (concentration: 1mM): 1.07 ± 0.048 | NP40-soluble protein abundance (concentration: 2mM): 1.12 ± 0.054 | NP40-soluble protein abundance (concentration: 4mM): 1.11 ± 0.034 | NP40-soluble protein abundance (concentration: 6mM): 1.22 ± 0.089 | NP40-soluble protein abundance (concentration: 8mM): 1.26 ± 0.067 | NP40-soluble protein abundance (concentration: 10mM): 1.36 ± 0.081

F8W922|Q9H7P6|Q9H7P6-2 (UniProt Q9H7P6)
UniProt Q9H7P6, sequence (Q9H7P6 whole entry, one chain of several): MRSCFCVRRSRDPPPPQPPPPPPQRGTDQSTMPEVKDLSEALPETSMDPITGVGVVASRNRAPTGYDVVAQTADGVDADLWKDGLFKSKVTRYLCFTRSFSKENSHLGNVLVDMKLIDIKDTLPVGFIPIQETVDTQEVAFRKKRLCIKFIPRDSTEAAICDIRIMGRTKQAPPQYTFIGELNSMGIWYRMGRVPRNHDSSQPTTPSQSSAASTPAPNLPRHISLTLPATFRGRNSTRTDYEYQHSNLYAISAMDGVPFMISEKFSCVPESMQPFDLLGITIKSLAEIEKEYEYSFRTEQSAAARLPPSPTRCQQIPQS
NP40-soluble protein abundance (concentration: 1mM): 1.01 ± 0.013 | NP40-soluble protein abundance (concentration: 2mM): 0.98 ± 0.022 | NP40-soluble protein abundance (concentration: 4mM): 0.989 ± 0.02 | NP40-soluble protein abundance (concentration: 6mM): 1.02 ± 0.032 | NP40-soluble protein abundance (concentration: 8mM): 1.02 ± 0.016 | NP40-soluble protein abundance (concentration: 10mM): 1.02 ± 0.013

H3BPB8|P34949 (UniProt P34949)
NP40-soluble protein abundance (concentration: 1mM): 1.029 ± 0.0072 | NP40-soluble protein abundance (concentration: 2mM): 1.01 ± 0.039 | NP40-soluble protein abundance (concentration: 4mM): 1.02 ± 0.027 | NP40-soluble protein abundance (concentration: 6mM): 0.976 ± 0.029 | NP40-soluble protein abundance (concentration: 8mM): 1.01 ± 0.042 | NP40-soluble protein abundance (concentration: 10mM): 0.988 ± 0.048

K4DI93|Q13620-1 (UniProt Q13620)
NP40-soluble protein abundance (concentration: 1mM): 0.991 ± 0.011 | NP40-soluble protein abundance (concentration: 2mM): 0.936 ± 0.05 | NP40-soluble protein abundance (concentration: 4mM): 0.9972 ± 0.0076 | NP40-soluble protein abundance (concentration: 6mM): 0.992 ± 0.028 | NP40-soluble protein abundance (concentration: 8mM): 1 ± 0.017 | NP40-soluble protein abundance (concentration: 10mM): 0.995 ± 0.024

DKC1 (UniProt O60832)
NP40-soluble protein abundance (concentration: 1mM): 1.049 ± 0.0097 | NP40-soluble protein abundance (concentration: 2mM): 1.1 ± 0.057 | NP40-soluble protein abundance (concentration: 4mM): 1.13 ± 0.028 | NP40-soluble protein abundance (concentration: 6mM): 1.21 ± 0.051 | NP40-soluble protein abundance (concentration: 8mM): 1.29 ± 0.046 | NP40-soluble protein abundance (concentration: 10mM): 1.36 ± 0.083

CCNT1 (UniProt O60563)
UniProt O60563, sequence (O60563 whole entry): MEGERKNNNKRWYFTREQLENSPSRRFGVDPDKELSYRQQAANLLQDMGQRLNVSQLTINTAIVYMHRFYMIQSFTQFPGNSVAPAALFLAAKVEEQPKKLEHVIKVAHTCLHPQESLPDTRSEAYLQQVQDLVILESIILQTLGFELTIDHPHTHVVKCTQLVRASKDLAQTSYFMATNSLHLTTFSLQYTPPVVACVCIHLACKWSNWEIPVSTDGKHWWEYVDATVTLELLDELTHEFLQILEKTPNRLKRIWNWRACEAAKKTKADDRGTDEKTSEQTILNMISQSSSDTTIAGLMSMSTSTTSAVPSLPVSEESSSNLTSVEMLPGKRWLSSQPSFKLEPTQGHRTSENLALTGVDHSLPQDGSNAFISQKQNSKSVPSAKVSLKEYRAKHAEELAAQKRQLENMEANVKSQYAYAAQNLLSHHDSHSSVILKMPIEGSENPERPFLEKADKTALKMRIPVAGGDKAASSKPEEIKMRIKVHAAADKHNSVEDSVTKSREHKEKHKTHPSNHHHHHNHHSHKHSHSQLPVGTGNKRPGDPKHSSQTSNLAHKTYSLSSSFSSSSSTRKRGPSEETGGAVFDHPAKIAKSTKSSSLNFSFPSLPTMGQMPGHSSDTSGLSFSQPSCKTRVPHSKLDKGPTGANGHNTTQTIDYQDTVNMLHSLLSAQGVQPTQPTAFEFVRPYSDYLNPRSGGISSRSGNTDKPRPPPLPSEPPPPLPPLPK
NP40-soluble protein abundance (concentration: 1mM): 1.1 ± 0.051 | NP40-soluble protein abundance (concentration: 2mM): 1.19 ± 0.074 | NP40-soluble protein abundance (concentration: 4mM): 1.21 ± 0.064 | NP40-soluble protein abundance (concentration: 6mM): 1.25 ± 0.12 | NP40-soluble protein abundance (concentration: 8mM): 1.31 ± 0.11 | NP40-soluble protein abundance (concentration: 10mM): 1.4 ± 0.14

E9PGC5|Q15262-2|Q15262-3|Q15262-4|Q5TG12|Q15262 (UniProt Q15262)
UniProt Q15262, sequence (Q15262 whole entry, one chain of several): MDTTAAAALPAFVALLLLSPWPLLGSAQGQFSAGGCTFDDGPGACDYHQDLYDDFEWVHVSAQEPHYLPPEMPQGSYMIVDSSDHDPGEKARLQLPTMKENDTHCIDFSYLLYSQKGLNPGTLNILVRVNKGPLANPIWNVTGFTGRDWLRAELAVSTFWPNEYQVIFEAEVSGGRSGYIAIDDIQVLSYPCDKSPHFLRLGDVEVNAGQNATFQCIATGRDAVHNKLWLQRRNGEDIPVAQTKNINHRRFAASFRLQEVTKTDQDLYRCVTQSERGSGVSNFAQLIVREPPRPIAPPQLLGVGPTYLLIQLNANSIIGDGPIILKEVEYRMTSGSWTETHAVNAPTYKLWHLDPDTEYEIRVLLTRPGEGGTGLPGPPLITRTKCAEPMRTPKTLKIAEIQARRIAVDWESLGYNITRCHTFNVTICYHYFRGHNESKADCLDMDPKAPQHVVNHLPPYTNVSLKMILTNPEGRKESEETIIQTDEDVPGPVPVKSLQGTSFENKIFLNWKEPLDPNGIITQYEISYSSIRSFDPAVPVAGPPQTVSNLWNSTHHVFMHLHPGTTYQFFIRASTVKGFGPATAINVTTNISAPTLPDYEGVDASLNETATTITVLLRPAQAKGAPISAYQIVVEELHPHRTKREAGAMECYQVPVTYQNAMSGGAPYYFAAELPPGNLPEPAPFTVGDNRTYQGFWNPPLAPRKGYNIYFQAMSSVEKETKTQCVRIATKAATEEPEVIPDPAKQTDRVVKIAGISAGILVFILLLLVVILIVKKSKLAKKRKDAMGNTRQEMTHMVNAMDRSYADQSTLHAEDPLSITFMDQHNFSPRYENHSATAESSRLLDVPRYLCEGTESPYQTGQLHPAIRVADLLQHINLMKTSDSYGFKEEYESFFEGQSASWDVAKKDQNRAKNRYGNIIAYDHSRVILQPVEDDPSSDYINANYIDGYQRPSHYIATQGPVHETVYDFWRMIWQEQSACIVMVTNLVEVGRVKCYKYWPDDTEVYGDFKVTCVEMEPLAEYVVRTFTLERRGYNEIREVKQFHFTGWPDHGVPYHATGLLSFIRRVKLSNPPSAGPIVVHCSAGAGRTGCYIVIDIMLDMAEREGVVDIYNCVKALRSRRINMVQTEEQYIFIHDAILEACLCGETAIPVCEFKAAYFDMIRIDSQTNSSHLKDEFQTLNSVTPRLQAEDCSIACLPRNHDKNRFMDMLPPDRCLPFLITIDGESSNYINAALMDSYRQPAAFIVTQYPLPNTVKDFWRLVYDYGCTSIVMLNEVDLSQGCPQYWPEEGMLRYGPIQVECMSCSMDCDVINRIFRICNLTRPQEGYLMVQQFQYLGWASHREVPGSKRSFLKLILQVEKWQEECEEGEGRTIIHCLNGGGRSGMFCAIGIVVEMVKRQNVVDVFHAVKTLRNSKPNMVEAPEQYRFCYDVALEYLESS
NP40-soluble protein abundance (concentration: 1mM): 1.02 ± 0.011 | NP40-soluble protein abundance (concentration: 2mM): 1.04 ± 0.053 | NP40-soluble protein abundance (concentration: 4mM): 1.02 ± 0.028 | NP40-soluble protein abundance (concentration: 6mM): 1.01 ± 0.015 | NP40-soluble protein abundance (concentration: 8mM): 0.997 ± 0.011 | NP40-soluble protein abundance (concentration: 10mM): 1.01 ± 0.019

J3KNN5|Q9UJV9 (UniProt Q9UJV9)
UniProt Q9UJV9, sequence (Q9UJV9 whole entry, one chain of several): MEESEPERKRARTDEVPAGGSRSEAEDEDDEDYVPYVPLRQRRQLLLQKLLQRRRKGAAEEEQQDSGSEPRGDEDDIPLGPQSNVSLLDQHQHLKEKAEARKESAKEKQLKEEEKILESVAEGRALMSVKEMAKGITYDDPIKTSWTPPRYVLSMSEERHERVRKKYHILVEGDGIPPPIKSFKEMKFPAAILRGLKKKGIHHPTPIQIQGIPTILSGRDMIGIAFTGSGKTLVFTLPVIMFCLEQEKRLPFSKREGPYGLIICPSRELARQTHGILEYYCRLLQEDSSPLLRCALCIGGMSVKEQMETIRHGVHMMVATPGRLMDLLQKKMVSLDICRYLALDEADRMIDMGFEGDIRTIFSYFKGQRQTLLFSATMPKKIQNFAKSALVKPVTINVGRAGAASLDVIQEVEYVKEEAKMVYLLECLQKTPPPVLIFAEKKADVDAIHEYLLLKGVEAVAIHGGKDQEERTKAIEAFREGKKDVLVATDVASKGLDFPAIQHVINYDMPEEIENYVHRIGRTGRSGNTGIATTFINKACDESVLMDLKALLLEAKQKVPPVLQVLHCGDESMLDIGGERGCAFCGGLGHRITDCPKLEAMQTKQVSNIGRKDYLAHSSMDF
NP40-soluble protein abundance (concentration: 1mM): 1.11 ± 0.029 | NP40-soluble protein abundance (concentration: 2mM): 1.1 ± 0.043 | NP40-soluble protein abundance (concentration: 4mM): 1.13 ± 0.073 | NP40-soluble protein abundance (concentration: 6mM): 1.12 ± 0.035 | NP40-soluble protein abundance (concentration: 8mM): 1.15 ± 0.053 | NP40-soluble protein abundance (concentration: 10mM): 1.22 ± 0.065

A0A0A0MTB8|Q8NI36 (UniProt Q8NI36)
UniProt Q8NI36, sequence (Q8NI36 whole entry, one chain of several): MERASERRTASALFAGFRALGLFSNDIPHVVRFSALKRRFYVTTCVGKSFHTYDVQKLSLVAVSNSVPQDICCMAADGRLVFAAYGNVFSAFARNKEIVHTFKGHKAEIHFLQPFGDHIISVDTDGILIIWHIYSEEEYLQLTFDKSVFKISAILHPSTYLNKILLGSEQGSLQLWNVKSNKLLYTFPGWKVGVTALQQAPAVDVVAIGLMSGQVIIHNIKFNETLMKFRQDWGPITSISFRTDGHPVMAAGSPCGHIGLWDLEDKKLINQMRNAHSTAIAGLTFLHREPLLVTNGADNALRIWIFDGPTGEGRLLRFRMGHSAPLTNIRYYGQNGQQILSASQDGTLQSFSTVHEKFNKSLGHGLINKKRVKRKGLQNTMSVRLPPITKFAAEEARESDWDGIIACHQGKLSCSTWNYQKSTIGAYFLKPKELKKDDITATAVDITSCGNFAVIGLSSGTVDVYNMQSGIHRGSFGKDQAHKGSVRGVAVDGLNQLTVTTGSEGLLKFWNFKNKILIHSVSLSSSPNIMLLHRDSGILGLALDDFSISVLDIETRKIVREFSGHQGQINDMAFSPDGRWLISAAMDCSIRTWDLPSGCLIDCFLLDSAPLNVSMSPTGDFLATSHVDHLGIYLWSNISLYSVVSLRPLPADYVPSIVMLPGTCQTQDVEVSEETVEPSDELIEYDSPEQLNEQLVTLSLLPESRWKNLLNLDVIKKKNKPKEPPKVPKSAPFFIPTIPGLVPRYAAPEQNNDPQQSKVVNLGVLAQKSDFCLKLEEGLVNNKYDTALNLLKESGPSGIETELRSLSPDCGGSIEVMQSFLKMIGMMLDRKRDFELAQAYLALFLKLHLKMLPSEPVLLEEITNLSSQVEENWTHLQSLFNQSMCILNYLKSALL
NP40-soluble protein abundance (concentration: 1mM): 1.1 ± 0.06 | NP40-soluble protein abundance (concentration: 2mM): 1.15 ± 0.11 | NP40-soluble protein abundance (concentration: 4mM): 1.37 ± 0.12 | NP40-soluble protein abundance (concentration: 6mM): 1.55 ± 0.11 | NP40-soluble protein abundance (concentration: 8mM): 1.73 ± 0.16 | NP40-soluble protein abundance (concentration: 10mM): 1.78 ± 0.086

B5MCS2|Q8WTS6 (UniProt Q8WTS6)
NP40-soluble protein abundance (concentration: 1mM): 0.93 ± 0.076 | NP40-soluble protein abundance (concentration: 2mM): 0.946 ± 0.039 | NP40-soluble protein abundance (concentration: 4mM): 0.946 ± 0.043 | NP40-soluble protein abundance (concentration: 6mM): 0.954 ± 0.032 | NP40-soluble protein abundance (concentration: 8mM): 0.957 ± 0.022 | NP40-soluble protein abundance (concentration: 10mM): 0.936 ± 0.042

PSMD3 (UniProt O43242)
NP40-soluble protein abundance (concentration: 1mM): 0.909 ± 0.031 | NP40-soluble protein abundance (concentration: 2mM): 0.865 ± 0.055 | NP40-soluble protein abundance (concentration: 4mM): 0.885 ± 0.091 | NP40-soluble protein abundance (concentration: 6mM): 0.906 ± 0.087 | NP40-soluble protein abundance (concentration: 8mM): 0.933 ± 0.11 | NP40-soluble protein abundance (concentration: 10mM): 0.915 ± 0.14

D6REA0|O75879 (UniProt O75879)
UniProt O75879, sequence (O75879 whole entry, one chain of several): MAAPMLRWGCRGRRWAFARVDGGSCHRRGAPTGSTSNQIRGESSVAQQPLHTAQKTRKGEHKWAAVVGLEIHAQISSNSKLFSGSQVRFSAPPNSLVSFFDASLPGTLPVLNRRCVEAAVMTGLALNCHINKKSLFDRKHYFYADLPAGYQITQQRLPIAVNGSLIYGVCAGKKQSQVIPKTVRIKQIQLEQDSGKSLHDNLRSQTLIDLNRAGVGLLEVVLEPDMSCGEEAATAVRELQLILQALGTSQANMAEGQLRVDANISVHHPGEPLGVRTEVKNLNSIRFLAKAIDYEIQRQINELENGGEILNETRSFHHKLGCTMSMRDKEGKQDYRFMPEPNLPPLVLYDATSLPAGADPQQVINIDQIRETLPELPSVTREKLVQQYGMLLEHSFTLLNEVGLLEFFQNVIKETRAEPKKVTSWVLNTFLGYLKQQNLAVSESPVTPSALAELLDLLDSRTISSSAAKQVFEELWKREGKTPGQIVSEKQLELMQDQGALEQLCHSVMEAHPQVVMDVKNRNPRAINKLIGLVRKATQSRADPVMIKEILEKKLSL
NP40-soluble protein abundance (concentration: 1mM): 0.962 ± 0.026 | NP40-soluble protein abundance (concentration: 2mM): 0.9665 ± 0.0091 | NP40-soluble protein abundance (concentration: 4mM): 0.968 ± 0.036 | NP40-soluble protein abundance (concentration: 6mM): 1.03 ± 0.028 | NP40-soluble protein abundance (concentration: 8mM): 0.986 ± 0.038 | NP40-soluble protein abundance (concentration: 10mM): 1.003 ± 0.0032
